Results from the supplement of paper PMC6411743.
± gives the standard deviation of the averaged measurements. Of roughly 6,200 targets only a part is listed; those with the largest changes were picked by preference.

Compound: Nc1ncnc2c1ncn2[C@@H]1O[C@H](COP(=O)(O)OP(=O)(O)NP(=O)(O)O)[C@@H](O)[C@H]1O [adenylyl imidodiphosphate]
Test: NP40-soluble protein abundance relative to vehicle (solubility fold change) (ratio); higher = more soluble protein in presence of AMP-PNP
Method in brief: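 In three independent experiments, Jurkat crude lysate made by Dounce homogenisation was treated for 10 min at room temperature and then 3 min at 37 °C with eight concentrations ranging from 0.1 to 10 mM. It was then solubilised with 0.8% NP40 plus benzonase for 60 min at 4 °C and ultracentrifuged. The supernatant was TMT-labelled for LC-MS/MS, and each value is the fold change against the detergent-processed vehicle for the same replicate, using vsn-normalised intensities.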

A0A0A0MQS2|F5H0Q6 (UniProt Q8N2M8)
Sequence of UniProt Q8N2M8 (Q8N2M8 whole entry, one chain of several): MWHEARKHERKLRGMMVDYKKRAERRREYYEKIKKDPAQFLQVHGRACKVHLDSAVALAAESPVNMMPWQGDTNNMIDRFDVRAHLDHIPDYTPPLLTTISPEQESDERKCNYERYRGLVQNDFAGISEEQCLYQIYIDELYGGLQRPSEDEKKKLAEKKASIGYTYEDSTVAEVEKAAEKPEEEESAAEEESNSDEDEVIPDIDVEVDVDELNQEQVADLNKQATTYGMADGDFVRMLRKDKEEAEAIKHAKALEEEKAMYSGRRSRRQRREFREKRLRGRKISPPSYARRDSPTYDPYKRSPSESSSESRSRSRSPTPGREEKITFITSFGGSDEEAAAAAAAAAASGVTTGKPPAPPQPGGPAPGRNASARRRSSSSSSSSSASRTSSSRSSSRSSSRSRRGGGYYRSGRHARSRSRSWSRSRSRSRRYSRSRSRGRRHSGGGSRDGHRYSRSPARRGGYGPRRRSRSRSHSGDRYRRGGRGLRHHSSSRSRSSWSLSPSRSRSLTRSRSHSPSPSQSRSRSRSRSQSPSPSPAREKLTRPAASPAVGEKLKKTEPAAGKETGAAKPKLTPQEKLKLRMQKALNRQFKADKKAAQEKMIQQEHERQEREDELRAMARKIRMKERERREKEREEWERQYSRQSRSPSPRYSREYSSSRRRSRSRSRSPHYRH
NP40-soluble protein abundance (concentration: 1mM): 1.06 ± 0.049 | NP40-soluble protein abundance (concentration: 2mM): 1.13 ± 0.083 | NP40-soluble protein abundance (concentration: 4mM): 1.04 ± 0.064 | NP40-soluble protein abundance (concentration: 6mM): 1.06 ± 0.1 | NP40-soluble protein abundance (concentration: 8mM): 1.04 ± 0.043 | NP40-soluble protein abundance (concentration: 10mM): 1.06 ± 0.015

B0YIW6|P48444 (UniProt P48444)
Sequence of UniProt P48444 (P48444 whole entry, one chain of several): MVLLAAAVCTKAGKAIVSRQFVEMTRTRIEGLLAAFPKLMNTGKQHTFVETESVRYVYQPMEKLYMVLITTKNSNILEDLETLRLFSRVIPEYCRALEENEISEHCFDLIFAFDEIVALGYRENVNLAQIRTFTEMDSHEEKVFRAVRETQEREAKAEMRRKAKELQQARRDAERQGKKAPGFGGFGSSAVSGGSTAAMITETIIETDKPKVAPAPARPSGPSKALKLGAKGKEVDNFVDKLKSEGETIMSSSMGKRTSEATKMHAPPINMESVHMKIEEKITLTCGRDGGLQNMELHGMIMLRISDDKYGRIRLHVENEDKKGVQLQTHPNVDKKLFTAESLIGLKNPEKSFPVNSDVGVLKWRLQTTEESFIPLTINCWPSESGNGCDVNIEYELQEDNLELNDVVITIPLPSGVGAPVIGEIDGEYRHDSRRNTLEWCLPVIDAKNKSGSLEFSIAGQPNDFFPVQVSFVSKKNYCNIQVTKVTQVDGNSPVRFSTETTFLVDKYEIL
NP40-soluble protein abundance (concentration: 1mM): 0.98 ± 0.015 | NP40-soluble protein abundance (concentration: 2mM): 0.931 ± 0.045 | NP40-soluble protein abundance (concentration: 4mM): 0.949 ± 0.01 | NP40-soluble protein abundance (concentration: 6mM): 0.9391 ± 0.0089 | NP40-soluble protein abundance (concentration: 8mM): 0.9554 ± 0.0037 | NP40-soluble protein abundance (concentration: 10mM): 0.921 ± 0.017

F8W1A0|P36873 (UniProt P36873)
Sequence of UniProt P36873 (P36873 whole entry, looked up, one chain of several): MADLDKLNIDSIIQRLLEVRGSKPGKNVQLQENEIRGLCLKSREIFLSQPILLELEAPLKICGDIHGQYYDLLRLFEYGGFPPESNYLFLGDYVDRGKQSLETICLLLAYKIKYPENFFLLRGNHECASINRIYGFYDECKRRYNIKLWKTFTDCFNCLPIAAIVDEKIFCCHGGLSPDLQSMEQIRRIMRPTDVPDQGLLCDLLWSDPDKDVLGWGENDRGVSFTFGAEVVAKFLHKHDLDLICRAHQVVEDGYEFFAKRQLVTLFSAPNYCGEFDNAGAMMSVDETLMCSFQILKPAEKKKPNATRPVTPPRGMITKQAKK
NP40-soluble protein abundance (concentration: 1mM): 0.983 ± 0.022 | NP40-soluble protein abundance (concentration: 2mM): 0.928 ± 0.056 | NP40-soluble protein abundance (concentration: 4mM): 0.972 ± 0.014 | NP40-soluble protein abundance (concentration: 6mM): 0.985 ± 0.03 | NP40-soluble protein abundance (concentration: 8mM): 0.986 ± 0.021 | NP40-soluble protein abundance (concentration: 10mM): 0.9667 ± 0.0073

C9J0Q5|C9JE98|C9JFD3|Q9Y618|Q9Y618-3|Q9Y618-4|Q9Y618-5 (UniProt Q9Y618)
NP40-soluble protein abundance (concentration: 1mM): 1.03 ± 0.0079 | NP40-soluble protein abundance (concentration: 2mM): 1.05 ± 0.04 | NP40-soluble protein abundance (concentration: 4mM): 1.03 ± 0.035 | NP40-soluble protein abundance (concentration: 6mM): 0.969 ± 0.057 | NP40-soluble protein abundance (concentration: 8mM): 0.951 ± 0.02 | NP40-soluble protein abundance (concentration: 10mM): 1.01 ± 0.052

E7EMP6|Q96FZ2 (UniProt Q96FZ2)
Sequence of UniProt Q96FZ2 (Q96FZ2 whole entry, one chain of several): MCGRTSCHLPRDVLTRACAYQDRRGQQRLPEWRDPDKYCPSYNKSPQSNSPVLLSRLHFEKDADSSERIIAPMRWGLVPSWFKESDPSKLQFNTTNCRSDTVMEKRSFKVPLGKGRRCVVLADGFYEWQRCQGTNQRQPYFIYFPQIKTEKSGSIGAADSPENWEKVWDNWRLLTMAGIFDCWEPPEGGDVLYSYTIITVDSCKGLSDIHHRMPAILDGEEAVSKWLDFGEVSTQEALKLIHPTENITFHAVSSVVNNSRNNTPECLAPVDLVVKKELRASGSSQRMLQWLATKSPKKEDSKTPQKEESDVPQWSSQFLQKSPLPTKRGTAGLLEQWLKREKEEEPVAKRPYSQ
NP40-soluble protein abundance (concentration: 1mM): 1.06 ± 0.015 | NP40-soluble protein abundance (concentration: 2mM): 1.01 ± 0.032 | NP40-soluble protein abundance (concentration: 4mM): 1.04 ± 0.021 | NP40-soluble protein abundance (concentration: 6mM): 0.9875 ± 0.0043 | NP40-soluble protein abundance (concentration: 8mM): 1.01 ± 0.016 | NP40-soluble protein abundance (concentration: 10mM): 1 ± 0.033

A0A0C4DH01|Q9NVU0|Q9NVU0-4|Q9NVU0-5|Q9NVU0-2|Q9NVU0-3 (UniProt Q9NVU0)
Sequence of UniProt Q9NVU0 (Q9NVU0 whole entry, one chain of several): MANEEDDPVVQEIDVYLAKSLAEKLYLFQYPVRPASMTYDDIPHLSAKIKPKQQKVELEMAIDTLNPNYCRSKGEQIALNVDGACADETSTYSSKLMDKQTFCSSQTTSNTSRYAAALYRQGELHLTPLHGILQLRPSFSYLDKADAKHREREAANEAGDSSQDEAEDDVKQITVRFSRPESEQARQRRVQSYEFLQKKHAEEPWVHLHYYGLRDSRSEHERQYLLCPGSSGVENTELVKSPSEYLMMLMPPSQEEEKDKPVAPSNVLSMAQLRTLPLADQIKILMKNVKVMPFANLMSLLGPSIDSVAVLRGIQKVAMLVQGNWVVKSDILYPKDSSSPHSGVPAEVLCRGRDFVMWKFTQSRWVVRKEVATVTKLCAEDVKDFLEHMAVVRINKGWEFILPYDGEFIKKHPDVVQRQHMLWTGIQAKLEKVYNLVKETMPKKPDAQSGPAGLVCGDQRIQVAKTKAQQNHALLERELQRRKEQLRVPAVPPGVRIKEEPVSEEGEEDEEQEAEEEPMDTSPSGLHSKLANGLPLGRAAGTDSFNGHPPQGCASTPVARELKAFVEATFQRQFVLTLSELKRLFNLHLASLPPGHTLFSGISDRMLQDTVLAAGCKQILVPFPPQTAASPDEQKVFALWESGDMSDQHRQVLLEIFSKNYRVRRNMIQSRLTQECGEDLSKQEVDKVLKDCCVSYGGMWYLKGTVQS
NP40-soluble protein abundance (concentration: 1mM): 1 ± 0.058 | NP40-soluble protein abundance (concentration: 2mM): 1.02 ± 0.019 | NP40-soluble protein abundance (concentration: 4mM): 1.06 ± 0.052 | NP40-soluble protein abundance (concentration: 6mM): 1.03 ± 0.063 | NP40-soluble protein abundance (concentration: 8mM): 1.02 ± 0.064 | NP40-soluble protein abundance (concentration: 10mM): 1.07 ± 0.081

F8VUY8|Q96QD8 (UniProt Q96QD8)
Sequence of UniProt Q96QD8 (Q96QD8 whole entry, one chain of several): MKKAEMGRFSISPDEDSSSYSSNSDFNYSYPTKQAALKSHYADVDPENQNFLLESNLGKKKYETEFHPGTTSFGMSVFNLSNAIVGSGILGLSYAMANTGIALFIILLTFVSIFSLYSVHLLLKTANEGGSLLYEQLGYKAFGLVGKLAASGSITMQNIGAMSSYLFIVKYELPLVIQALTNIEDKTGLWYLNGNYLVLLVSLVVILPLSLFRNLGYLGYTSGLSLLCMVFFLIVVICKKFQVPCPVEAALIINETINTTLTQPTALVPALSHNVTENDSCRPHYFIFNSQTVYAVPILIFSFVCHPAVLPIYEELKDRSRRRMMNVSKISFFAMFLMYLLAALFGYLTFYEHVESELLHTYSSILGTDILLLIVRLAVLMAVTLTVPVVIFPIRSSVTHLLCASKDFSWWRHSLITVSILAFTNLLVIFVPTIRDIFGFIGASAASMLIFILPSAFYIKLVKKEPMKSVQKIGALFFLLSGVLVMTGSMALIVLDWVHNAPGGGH
NP40-soluble protein abundance (concentration: 1mM): 1 ± 0.015 | NP40-soluble protein abundance (concentration: 2mM): 1.07 ± 0.091 | NP40-soluble protein abundance (concentration: 4mM): 1 ± 0.022 | NP40-soluble protein abundance (concentration: 6mM): 0.967 ± 0.022 | NP40-soluble protein abundance (concentration: 8mM): 0.988 ± 0.014 | NP40-soluble protein abundance (concentration: 10mM): 0.989 ± 0.02

DKC1 (UniProt O60832)
Sequence of UniProt O60832 (O60832 whole entry): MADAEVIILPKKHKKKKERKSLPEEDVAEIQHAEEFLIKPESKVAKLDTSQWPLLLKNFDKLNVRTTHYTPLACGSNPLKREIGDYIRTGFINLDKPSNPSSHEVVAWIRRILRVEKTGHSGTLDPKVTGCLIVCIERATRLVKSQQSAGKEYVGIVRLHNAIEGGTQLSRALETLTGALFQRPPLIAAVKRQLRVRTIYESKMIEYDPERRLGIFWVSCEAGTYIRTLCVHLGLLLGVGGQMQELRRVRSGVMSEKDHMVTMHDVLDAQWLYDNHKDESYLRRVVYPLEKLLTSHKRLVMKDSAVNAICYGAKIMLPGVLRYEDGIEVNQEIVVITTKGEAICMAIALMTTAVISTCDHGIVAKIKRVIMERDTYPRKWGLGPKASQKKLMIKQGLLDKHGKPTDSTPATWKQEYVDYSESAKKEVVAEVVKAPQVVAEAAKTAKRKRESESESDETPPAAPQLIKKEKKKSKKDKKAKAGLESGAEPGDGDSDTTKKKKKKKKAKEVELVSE
NP40-soluble protein abundance (concentration: 1mM): 1.049 ± 0.0097 | NP40-soluble protein abundance (concentration: 2mM): 1.1 ± 0.057 | NP40-soluble protein abundance (concentration: 4mM): 1.13 ± 0.028 | NP40-soluble protein abundance (concentration: 6mM): 1.21 ± 0.051 | NP40-soluble protein abundance (concentration: 8mM): 1.29 ± 0.046 | NP40-soluble protein abundance (concentration: 10mM): 1.36 ± 0.083

J3KNV1|O60281 (UniProt O60281)
NP40-soluble protein abundance (concentration: 1mM): 1.02 ± 0.034 | NP40-soluble protein abundance (concentration: 2mM): 1.08 ± 0.024 | NP40-soluble protein abundance (concentration: 4mM): 1.016 ± 0.0028 | NP40-soluble protein abundance (concentration: 6mM): 0.966 ± 0.034 | NP40-soluble protein abundance (concentration: 8mM): 0.968 ± 0.02 | NP40-soluble protein abundance (concentration: 10mM): 0.985 ± 0.041

ARPC2 (UniProt O15144)
NP40-soluble protein abundance (concentration: 1mM): 0.974 ± 0.033 | NP40-soluble protein abundance (concentration: 2mM): 0.896 ± 0.11 | NP40-soluble protein abundance (concentration: 4mM): 0.937 ± 0.023 | NP40-soluble protein abundance (concentration: 6mM): 0.976 ± 0.031 | NP40-soluble protein abundance (concentration: 8mM): 0.994 ± 0.046 | NP40-soluble protein abundance (concentration: 10mM): 0.957 ± 0.048

A0A0B4J2E5|Q15269 (UniProt Q15269)
Sequence of UniProt Q15269 (Q15269 whole entry, looked up, one chain of several): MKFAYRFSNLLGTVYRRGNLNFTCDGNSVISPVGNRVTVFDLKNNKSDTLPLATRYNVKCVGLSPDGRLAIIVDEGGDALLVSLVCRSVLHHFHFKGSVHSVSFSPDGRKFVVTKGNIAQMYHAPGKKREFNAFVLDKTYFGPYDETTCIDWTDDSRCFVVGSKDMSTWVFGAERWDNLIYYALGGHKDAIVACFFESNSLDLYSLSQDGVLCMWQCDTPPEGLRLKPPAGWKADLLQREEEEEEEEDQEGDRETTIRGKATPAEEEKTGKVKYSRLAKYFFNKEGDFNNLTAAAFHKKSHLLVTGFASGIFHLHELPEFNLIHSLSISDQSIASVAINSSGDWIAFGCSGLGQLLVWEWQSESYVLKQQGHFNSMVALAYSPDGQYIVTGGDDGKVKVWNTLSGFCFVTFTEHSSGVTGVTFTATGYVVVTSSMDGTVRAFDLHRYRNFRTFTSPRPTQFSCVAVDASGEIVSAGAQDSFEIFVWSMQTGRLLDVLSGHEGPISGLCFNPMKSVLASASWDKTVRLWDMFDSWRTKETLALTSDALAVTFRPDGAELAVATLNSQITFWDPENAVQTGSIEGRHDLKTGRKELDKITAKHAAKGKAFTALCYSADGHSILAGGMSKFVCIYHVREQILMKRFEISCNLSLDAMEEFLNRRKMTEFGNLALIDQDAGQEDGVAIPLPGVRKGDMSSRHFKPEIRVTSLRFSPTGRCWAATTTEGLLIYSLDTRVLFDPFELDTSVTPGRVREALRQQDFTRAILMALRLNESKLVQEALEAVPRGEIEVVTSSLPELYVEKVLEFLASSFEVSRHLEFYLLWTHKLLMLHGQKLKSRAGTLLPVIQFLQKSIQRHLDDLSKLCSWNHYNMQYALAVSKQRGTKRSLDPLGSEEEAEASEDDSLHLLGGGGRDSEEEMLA
NP40-soluble protein abundance (concentration: 1mM): 1.05 ± 0.019 | NP40-soluble protein abundance (concentration: 2mM): 1.04 ± 0.098 | NP40-soluble protein abundance (concentration: 4mM): 1.23 ± 0.043 | NP40-soluble protein abundance (concentration: 6mM): 1.38 ± 0.036 | NP40-soluble protein abundance (concentration: 8mM): 1.56 ± 0.074 | NP40-soluble protein abundance (concentration: 10mM): 1.52 ± 0.095

C9JYN0|Q16563-2|Q16563 (UniProt Q16563)
Sequence of UniProt Q16563 (Q16563 whole entry, one chain of several): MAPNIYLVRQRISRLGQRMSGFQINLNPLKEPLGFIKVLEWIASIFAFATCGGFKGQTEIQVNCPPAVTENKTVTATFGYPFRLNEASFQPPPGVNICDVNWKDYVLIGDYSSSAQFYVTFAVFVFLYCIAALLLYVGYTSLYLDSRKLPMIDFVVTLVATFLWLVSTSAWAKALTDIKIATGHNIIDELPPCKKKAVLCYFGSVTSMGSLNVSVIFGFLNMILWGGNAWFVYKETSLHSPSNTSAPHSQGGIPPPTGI
NP40-soluble protein abundance (concentration: 1mM): 1.01 ± 0.015 | NP40-soluble protein abundance (concentration: 2mM): 1.06 ± 0.12 | NP40-soluble protein abundance (concentration: 4mM): 1.05 ± 0.042 | NP40-soluble protein abundance (concentration: 6mM): 1.12 ± 0.12 | NP40-soluble protein abundance (concentration: 8mM): 1.12 ± 0.057 | NP40-soluble protein abundance (concentration: 10mM): 1.14 ± 0.17
